Data reported in ChEMBL document CHEMBL4888484, “Replenishing the malaria drug discovery pipeline: Screening and hit evaluation of the MMV Hit Generation Library 1 (HGL1) against asexual blood stage Plasmodium falciparum ,using a nano luciferase reporter read-out” (2022).
The campaign covered roughly 150,000 compounds. About 540 (0.36%) showed an effect of 50% or more. Many of the other results were omitted from the sample, so strong results are more common in it than they were.

What follows are compounds tested on Plasmodium falciparum (assay: Primary screen in NF54 nanoGlo assay, in single point, at 2uM, 72h; a lower Z score goes with more inhibition). Settings: timepoint 72 hour.
Type: functional, Erythrocyte
For `CC(NC[C@H](C)O)C(C)(C)c1ccc(F)cc1` (stereo partly specified), the “% Inhibition” value was -3% and the Z score was 0.44.
For `C[C@]1(c2ccccc2Cl)NC(=O)N(CC(=O)Nc2ccc(Cl)cc2C(=O)c2ccccc2)C1=O`, the “% Inhibition” value was -1% and the Z score was 0.1.
For `Cn1nc(C(=O)N2CCC3(CC2)OCCO3)c2ccccc2c1=O`, the “% Inhibition” value was -14% and the Z score was 2.25.
For `CCC(=O)Nc1ccc(C)c(NC(=O)C2(c3ccccc3)CCN(C)CC2)c1`, the “% Inhibition” value was -9% and the Z score was 1.09.
With `CCCS(=O)(=O)Nc1ccc(=O)n2c1[C@@H]1C[C@@H](CN(C(=O)Nc3ccc(F)cc3)C1)C2` the “% Inhibition” value was 27% and the Z score was -3.06.
With `CN1CCN(CC(=O)N2CCC3(CC2)OCCO3)c2ccc(Cl)cc21` the “% Inhibition” value was -13% and the Z score was 2.46.
With `CC1CCCC2CCCN(Cc3nc4c(cnn4C)c(=O)[nH]3)C12` (stereo unspecified) the “% Inhibition” value was -8% and the Z score was 0.94.
For `CN1CC[C@@]2(CCCN(c3ccncc3F)C2)C1`, the “% Inhibition” value was -8% and the Z score was 0.76.
`CCC(CC)c1cc([C@H]2CN3CC[C@H]2C[C@@H]3CO)nc(-c2ccncc2)n1` was tested, and the “% Inhibition” value was 25% and the Z score was -2.22.
For `C=CCN(C)C[C@H]1CN2CC[C@H]1C[C@@H]2CNC(=O)Nc1ccc(OC(F)(F)F)cc1`, the “% Inhibition” value was 57% and the Z score was -4.08.
With `CN1CCC2CCN(C(=O)Nc3nccs3)C2C1` (stereo unspecified) the “% Inhibition” value was -8% and the Z score was 0.77.
`COc1ccc2c(c1)OC[C@@]1(C(=O)O)CN(CCC(F)(F)F)C[C@@H]21` was tested, and the “% Inhibition” value was 3% and the Z score was -0.33.
`CN1CC[C@]2(CCN(c3ccnc4ccsc34)C2)C1` was tested, and the “% Inhibition” value was 98% and the Z score was -10.65.
For `COCCn1ccc(C(=O)NC(C)(C)c2ccc(F)cc2Cl)n1`, the “% Inhibition” value was 4% and the Z score was -0.52.
In the case of `CC(Cc1ccccc1Br)NC(C)c1cccnc1` (stereo unspecified), the “% Inhibition” value is reported as 2% and the Z score is reported as -0.27.
`Cc1nc(CN2C[C@@H](CO)[C@H](c3ccc(Cl)cc3)C2)co1` was tested, and the “% Inhibition” value was 4% and the Z score was -0.83.
With `c1ccc2c(c1)C[C@H](Cc1ccc3c(c1)CNCC3)CO2` the “% Inhibition” value was 3% and the Z score was -0.36.
`Cc1ccc2c(c1)CCCN2C(=O)CN1CC=C(c2cnn(C)c2)CC1` was tested, and the “% Inhibition” value was 55% and the Z score was -3.45.
In the case of `O=C(Cc1c[nH]c2ccccc12)N1CCN(Cc2nnn3c2CO[C@H](c2cccc(F)c2)C3)CC1`, the “% Inhibition” value is reported as -6% and the Z score is reported as 0.79.
With `CC(C)CCC(=O)N1CCC2CCN(C)CC21` (stereo unspecified) the “% Inhibition” value was -3% and the Z score was 0.4.
In the case of `CC(C)n1ccc(C(=O)NC2CC(C(=O)O)c3ccccc32)n1` (stereo unspecified), the “% Inhibition” value is reported as -1% and the Z score is reported as 0.16.
With `CCCc1cncnc1N1C[C@H]2CC[C@@H](C1)N(CCC)C2` the “% Inhibition” value was 7% and the Z score was -1.29.
For `O=C(Cc1ccc(O)c(F)c1)N1C[C@H]2c3ccccc3OC[C@@]2(C(=O)O)C1`, the “% Inhibition” value was -2% and the Z score was 0.24.
For `CCOc1ccccc1NC(=O)CN1CC=C(c2cnn(C)c2)CC1`, the “% Inhibition” value was -1% and the Z score was 0.1.
In the case of `CC(=O)N(C1CCN(Cc2ccccc2)CC1)C1(C(=O)Nc2ccc3[nH]ccc3c2)CCN(C)CC1`, the “% Inhibition” value is reported as 92% and the Z score is reported as -11.04.
For `N#Cc1ccc(N[C@H]2CCN(C3CCOCC3)C2=O)cc1C(F)(F)F`, the “% Inhibition” value was 1% and the Z score was -0.05.
In the case of `CCCS(=O)(=O)NC[C@H]1C[C@@H]2CCN1C[C@@H]2c1cc(C(CC)CC)nc(-c2ccncc2)n1`, the “% Inhibition” value is reported as 35% and the Z score is reported as -3.34.
For `Cc1sc2ncnc(N3CCN4CCC[C@H]4C3)c2c1C`, the “% Inhibition” value was -5% and the Z score was 0.64.
For `CN(C)c1ccc(CN2CCN(CCO)[C@@H]3CS(=O)(=O)C[C@@H]32)cn1`, the “% Inhibition” value was -3% and the Z score was 0.58.
In the case of `CC(C)(C)OC(=O)N1[C@@H]2CC[C@H]1[C@@H]1C[C@]1(C(=O)O)C2`, the “% Inhibition” value is reported as -10% and the Z score is reported as 1.06.
`Clc1cccc2c(N3CC[C@]4(CCNC4)C3)ccnc12` was tested, and the “% Inhibition” value was 23% and the Z score was -3.12.
For `Cc1ccc(C)n1[C@@H](Cc1cnc[nH]1)C(=O)O`, the “% Inhibition” value was -1% and the Z score was 0.15.
`Cc1cnc(N2C[C@H]3CN(C)C[C@H]3C2)c(Br)c1` was tested, and the “% Inhibition” value was -1% and the Z score was 0.19.
With `C=CCCC(CN1C[C@H]2CC=CC[C@H]2C1)Oc1ncccn1` (stereo partly specified) the “% Inhibition” value was -8% and the Z score was 1.33.
`O=c1ccc(-c2cncnc2)c2n1C[C@H]1C[C@@H]2CN(S(=O)(=O)c2ccccc2)C1` was tested, and the “% Inhibition” value was -11% and the Z score was 1.78.
With `CN1CCN2c3cccc(Cl)c3CC3(C(=O)NC(=O)N(c4ccc(F)cc4)C3=O)C2C1` (stereo unspecified) the “% Inhibition” value was 4% and the Z score was -0.49.
In the case of `O=C(c1cc(F)cc(F)c1)N1CCC2(CC1)N(c1ccccc1)C(=O)CS2(=O)=O`, the “% Inhibition” value is reported as -15% and the Z score is reported as 2.33.
For `C=CCCC(CN1C[C@H]2CC=CC[C@H]2C1)Oc1ccnc(C)n1` (stereo partly specified), the “% Inhibition” value was 3% and the Z score was -0.6.
`O=C(CNc1ccc(Cl)c(F)c1)N1CCC2(CC1)OCCO2` was tested, and the “% Inhibition” value was 28% and the Z score was -3.19.
In the case of `c1cc2c(cc1CCN1CCCC1)CCO2`, the “% Inhibition” value is reported as -12% and the Z score is reported as 1.27.
`Cc1cc(C)n2ncc(CN3C[C@@H]4CC[C@H](C3)C(=O)N4)c2n1` was tested, and the “% Inhibition” value was -11% and the Z score was 1.38.
`CN(C)C1(CNc2ccc(C#N)c(Cl)c2)CCOCC1` was tested, and the “% Inhibition” value was -5% and the Z score was 0.53.
With `C=CCCC(CN1C[C@H]2CC=CC[C@H]2C1)Oc1ncc(F)cn1` (stereo partly specified) the “% Inhibition” value was 75% and the Z score was -13.95.
In the case of `Cc1ccc(CNc2ncnc3[nH]ncc23)c(-n2cc(Cl)cn2)n1`, the “% Inhibition” value is reported as 12% and the Z score is reported as -2.28.
`Cc1cc(Cl)cc2c(N3CC[C@@]4(O)CCNC[C@H]4C3)ccnc12` was tested, and the “% Inhibition” value was 3% and the Z score was -0.52.
In the case of `COc1cccc(CNC(=O)N2CC[C@@H]3CCN(C)C[C@@H]32)n1`, the “% Inhibition” value is reported as 88% and the Z score is reported as 0.42.
With `CCOc1ccccc1NC(=O)c1ccc2oc(=O)n(Cc3ccc(F)cc3)c2c1` the “% Inhibition” value was 2% and the Z score was -0.31.
With `Fc1cc(CNCC(F)F)ccc1Cl` the “% Inhibition” value was -7% and the Z score was 0.98.
For `CCC(CC)c1cc([C@H]2CN3CC[C@H]2C[C@@H]3CNS(=O)(=O)Cc2ccccc2)nc(-c2ccncc2)n1`, the “% Inhibition” value was 75% and the Z score was -9.43.
For `COCCN1C[C@@H]2CC[C@H]1CN(C(=O)c1cc(C(C)C)on1)C2`, the “% Inhibition” value was 4% and the Z score was -0.35.
`O=C(c1ccncc1F)N1C[C@H]2CC[C@@H](C1)N(CC1CC1)C2` was tested, and the “% Inhibition” value was 2% and the Z score was -0.29.
In the case of `CC(C)c1ncc(C(=O)N[C@H]2CN3CCC2CC3)cn1`, the “% Inhibition” value is reported as 2% and the Z score is reported as -0.19.
In the case of `COc1ccc(-c2csc(-n3cc(C4=CCN(CCO)CC4)cn3)n2)cc1`, the “% Inhibition” value is reported as 50% and the Z score is reported as -5.49.
For `O=S(=O)(NC12CCCC1CNC2)c1onc(C2CC2)c1Cl` (stereo unspecified), the “% Inhibition” value was 94% and the Z score was -8.97.
`O=C(c1ccccc1)c1cc(Cl)ccc1NC(=O)C1CCN(C(=O)c2ccco2)CC1` was tested, and the “% Inhibition” value was 1% and the Z score was -0.14.
For `CCCCOc1ncccc1CNC(=O)C1CN2CCCC2CO1` (stereo unspecified), the “% Inhibition” value was -1% and the Z score was 0.09.
`Cc1cc(C(=O)NC2CC2)nn1[C@@H](C)C1CC1` was tested, and the “% Inhibition” value was -5% and the Z score was 0.91.
`O=C(c1ccccc1)c1cc(Cl)ccc1NC(=O)[C@H]1CC(=O)N(c2ccc(F)cc2)C1` was tested, and the “% Inhibition” value was 56% and the Z score was -9.01.
In the case of `COCCn1ccc(C(=O)N[C@H]2CCc3nc(C(C)C)nn3C2)n1`, the “% Inhibition” value is reported as 71% and the Z score is reported as -11.17.
For `Cc1ccc(CN2CCN(C(=O)Cc3cccnc3)[C@H]3CS(=O)(=O)C[C@H]32)o1`, the “% Inhibition” value was 5% and the Z score was -0.92.
With `CN1CCC[C@@]2(CCN(c3ccncc3C3CC3)C2)C1` the “% Inhibition” value was 0% and the Z score was 0.05.
With `Cc1ncsc1CN1C[C@@H]2CC[C@H]1CN(Cc1c(C)noc1C)C2` the “% Inhibition” value was -5% and the Z score was 0.89.
For `CCc1cc(CN[C@@H](C)Cc2ccc(F)cc2)on1`, the “% Inhibition” value was -5% and the Z score was 0.53.
With `Cc1cc(C(=O)NC2CC(C)n3ccnc32)nn1C(C)C` (stereo unspecified) the “% Inhibition” value was 62% and the Z score was -7.62.
For `Fc1cnc(N2C[C@@H](c3ccccc3)[C@@H]3[C@H]2C2CCN3CC2)nc1`, the “% Inhibition” value was -13% and the Z score was 2.17.
`CCc1cccc(N(C(=O)c2ccc(NC(C)=O)cc2)C2(C(=O)NCc3ccccc3)CCN(C(C)=O)CC2)c1` was tested, and the “% Inhibition” value was 0% and the Z score was 0.
In the case of `CCOc1ccc(NC(=O)CN2CC=C(c3cnn(C)c3)CC2)cc1`, the “% Inhibition” value is reported as -9% and the Z score is reported as 0.93.
For `CN(C(=O)CCC(F)(F)F)C1CC2CCC(C1)N2` (stereo unspecified), the “% Inhibition” value was -19% and the Z score was 1.62.
In the case of `O=C(COc1ccccc1)N1CCCCC[C@@H]1CN1CCCC1`, the “% Inhibition” value is reported as 1% and the Z score is reported as -0.2.
For `c1ccc2c(CN3CCCCCC3)c[nH]c2c1`, the “% Inhibition” value was 5% and the Z score was -0.53.
With `CN(Cc1ccccc1)C[C@H]1C[N@@]2CC[C@H]1C[C@@H]2CNC(=O)c1ccccc1` the “% Inhibition” value was 11% and the Z score was -1.99.
`CN(C)c1ccnc(N2C[C@@H](c3ccc4c(c3)OCO4)[C@@H]3[C@H]2C2CCN3CC2)n1` was tested, and the “% Inhibition” value was -7% and the Z score was 0.91.
`COCCn1cc(C(=O)N[C@H]2C[C@@](CO)(c3ccccc3)C2)nn1` was tested, and the “% Inhibition” value was 1% and the Z score was -0.11.
`CC(C)(N)Cc1ccc(C(F)(F)F)cc1` was tested, and the “% Inhibition” value was 1% and the Z score was -0.09.
For `Cc1oncc1C(=O)N1C[C@H](c2cc(F)cc(F)c2)[C@@H]2[C@H]1C1CCN2CC1`, the “% Inhibition” value was -4% and the Z score was 0.74.
For `c1cc2c(c(-c3cnccn3)c1)CCNC2`, the “% Inhibition” value was -4% and the Z score was 0.84.
In the case of `O=C(NCc1ccccc1)N1Cc2ccccc2-n2cccc2[C@H]1c1ccccc1`, the “% Inhibition” value is reported as -9% and the Z score is reported as 1.11.
In the case of `c1cc(N2CC[C@@]3(CCCNC3)C2)c2sccc2n1`, the “% Inhibition” value is reported as 98% and the Z score is reported as -16.03.
For `Cc1nc[nH]c1CN1C[C@H]2CC[C@@H](C1)N(C(=O)Cc1ccncc1)C2`, the “% Inhibition” value was -5% and the Z score was 0.88.
With `C[C@@H](Cc1ccccc1F)NCC1(CO)CCCC1` the “% Inhibition” value was -3% and the Z score was 0.57.
For `COc1ccc(NC(=O)CN2CC=C(c3cnn(C)c3)CC2)cc1Cl`, the “% Inhibition” value was -9% and the Z score was 1.67.
For `C#CCN(C)C[C@H]1C[N@@]2CC[C@H]1C[C@@H]2CNC(=O)c1ccccc1`, the “% Inhibition” value was 33% and the Z score was -3.75.
For `C[C@@H](Cc1ccc(F)cc1)NCC(C)(C)C(N)=O`, the “% Inhibition” value was -4% and the Z score was 0.56.
